Screens deposited in PubChem by National Center for Advancing Translational Sciences (NCATS).
Most compounds without a hit are left out; they make up all but 10% or so of the library.
JMJD2A Tudor inh: blocks the human JMJD2A Tudor domain | AlphaScreen JMJD2A-Tudor / H3K4me3 peptide binding | Potency, µM (top dose mostly 114 µM), without a hit: at the highest dose activity change, negative = inhibition, usual class: inhibitors | 390,000 compounds, 4.4% hits; further: on the % scale 0 is the no-effect control and ±100 the full control effect; nearly all actives have a fitted effect of over 50% in size
G9a inh: inhibitors of human histone lysine methyltransferase G9a; Q96KQ7; G9a H3K9 monomethylation, AlphaScreen, 2 h; Potency, µM (series often up to 102 µM), for the others: at the highest dose activity, negative = inhibition, most hits filed as inhibitors; 350,000 compounds, 8.8% hits; further: on the % scale 0 is the no-effect control and ±100 the full control effect; nearly all actives have a fitted effect of over 75% in size
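Signal arises when biotinylated H3K9 peptide, once monomethylated, bridges streptavidin donor and antibody-captured acceptor beads. Enzyme at 20 nM was preincubated 15 min with test compounds; peptide 500 nM and SAM 20 uM then reacted for 2 h.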
HP1b binding inh: blocks HP1-beta chromodomain binding to methylated histone tails. P83916. AlphaScreen HP1-beta / biotin-H3K9me3 peptide binding. Potency, µM (doses to about 114 µM), without a hit: at the top dose activity change, negative = inhibition, actives largely listed as inhibitors. 390,000 compounds, 0.56% hits; further: nearly all actives have a fitted effect of over 70% in size
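HP1-beta protein (50 nM final) preincubated 30 min at room temperature with biotinylated H3(1-18)K9me3 peptide (50 nM) in PBS pH 7.4, 0.01% Tween-20, then compound added for 30 min. AlphaScreen streptavidin donor/nickel chelate acceptor beads (10 ug/mL final), 30 min dark, luminescence read.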
BAZ2B block: blocks human BAZ2B | Q9UIF8 | AlphaScreen BAZ2B-H3K14Ac peptide displacement | Potency, µM (highest dose often 114 µM), inactives show top-dose activity change, negative = inhibition, actives largely listed as inhibitors | 360,000 compounds, 4.4% hits | AID 504333; further: on the % scale 0 is the no-effect control and ±100 the full control effect; nearly all actives have a fitted effect of over 60% in size
Target sequence (Q9UIF8 whole entry, looked up): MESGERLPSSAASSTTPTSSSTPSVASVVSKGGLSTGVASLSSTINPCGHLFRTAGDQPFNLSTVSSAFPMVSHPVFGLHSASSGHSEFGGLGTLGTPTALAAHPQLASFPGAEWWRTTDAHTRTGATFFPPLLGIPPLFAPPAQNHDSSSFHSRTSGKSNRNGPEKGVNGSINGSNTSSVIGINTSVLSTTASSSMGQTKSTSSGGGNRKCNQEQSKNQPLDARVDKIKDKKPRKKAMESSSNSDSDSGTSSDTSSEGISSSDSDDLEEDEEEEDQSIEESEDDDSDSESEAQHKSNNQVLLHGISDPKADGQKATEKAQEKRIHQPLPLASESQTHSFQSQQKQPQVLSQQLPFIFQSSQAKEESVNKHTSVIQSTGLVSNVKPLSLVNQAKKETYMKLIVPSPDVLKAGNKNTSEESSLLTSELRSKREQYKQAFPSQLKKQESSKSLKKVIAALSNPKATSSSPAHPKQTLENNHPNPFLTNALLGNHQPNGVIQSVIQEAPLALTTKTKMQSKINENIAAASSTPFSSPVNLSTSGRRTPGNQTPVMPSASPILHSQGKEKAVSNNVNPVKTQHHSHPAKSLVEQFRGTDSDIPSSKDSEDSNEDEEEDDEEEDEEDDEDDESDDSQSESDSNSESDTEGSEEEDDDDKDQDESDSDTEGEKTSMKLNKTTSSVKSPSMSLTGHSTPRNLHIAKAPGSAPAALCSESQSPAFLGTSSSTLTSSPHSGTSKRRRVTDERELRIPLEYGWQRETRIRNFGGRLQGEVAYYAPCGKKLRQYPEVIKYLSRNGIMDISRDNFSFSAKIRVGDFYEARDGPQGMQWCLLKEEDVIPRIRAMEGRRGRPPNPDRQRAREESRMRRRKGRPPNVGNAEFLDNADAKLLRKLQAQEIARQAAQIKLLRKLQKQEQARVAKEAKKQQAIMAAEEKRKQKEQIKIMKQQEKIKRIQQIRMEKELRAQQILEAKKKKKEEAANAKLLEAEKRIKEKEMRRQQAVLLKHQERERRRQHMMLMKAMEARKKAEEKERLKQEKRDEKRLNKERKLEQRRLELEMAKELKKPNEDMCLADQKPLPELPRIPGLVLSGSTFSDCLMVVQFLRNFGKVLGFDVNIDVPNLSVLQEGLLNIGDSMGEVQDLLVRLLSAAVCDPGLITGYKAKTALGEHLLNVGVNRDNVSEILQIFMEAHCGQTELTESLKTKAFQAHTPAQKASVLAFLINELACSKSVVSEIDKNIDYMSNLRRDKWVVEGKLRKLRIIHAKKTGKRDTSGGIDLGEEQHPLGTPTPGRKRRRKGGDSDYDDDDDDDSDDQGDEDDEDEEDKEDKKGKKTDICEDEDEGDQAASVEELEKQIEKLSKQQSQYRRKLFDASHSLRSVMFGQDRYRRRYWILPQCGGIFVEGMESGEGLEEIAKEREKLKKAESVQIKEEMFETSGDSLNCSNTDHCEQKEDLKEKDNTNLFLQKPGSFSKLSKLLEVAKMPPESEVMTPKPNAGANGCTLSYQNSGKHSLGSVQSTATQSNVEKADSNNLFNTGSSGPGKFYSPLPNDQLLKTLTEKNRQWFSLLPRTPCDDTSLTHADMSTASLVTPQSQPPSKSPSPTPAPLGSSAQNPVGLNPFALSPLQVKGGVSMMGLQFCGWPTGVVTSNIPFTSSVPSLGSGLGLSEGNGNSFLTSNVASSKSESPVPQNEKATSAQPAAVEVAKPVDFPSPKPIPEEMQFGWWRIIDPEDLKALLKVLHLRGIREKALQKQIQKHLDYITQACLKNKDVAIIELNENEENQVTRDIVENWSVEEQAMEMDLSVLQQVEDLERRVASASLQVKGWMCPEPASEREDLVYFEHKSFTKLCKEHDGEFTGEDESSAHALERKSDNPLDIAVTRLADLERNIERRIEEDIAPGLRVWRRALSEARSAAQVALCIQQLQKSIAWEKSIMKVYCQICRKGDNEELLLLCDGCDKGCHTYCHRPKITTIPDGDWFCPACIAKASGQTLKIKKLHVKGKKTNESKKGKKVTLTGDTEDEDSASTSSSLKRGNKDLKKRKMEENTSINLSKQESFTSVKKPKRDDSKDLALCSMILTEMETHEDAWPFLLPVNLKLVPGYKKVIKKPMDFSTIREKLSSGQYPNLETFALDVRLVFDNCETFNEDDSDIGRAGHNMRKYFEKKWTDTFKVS
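Protein-peptide AlphaScreen: BAZ2B 50 nM, b-H3K14Ac 50 nM, 1x PBS pH 7.4 + 0.01% Tween-20. Preincubation 30 min RT; cpd 30 min RT (top 110 uM); beads 20 min RT, light-protected.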
GLS inhibitor: inhibitors of human glutaminase (GLS). 410,000 compounds, 0.21% hits. GLS enzymatic activity, qHTS titration. Potency, µM (series often up to 45.5 µM), for the others: top-dose activity change, negative = inhibition, usual class: inhibitors. O94925; further: on the % scale 0 is the no-effect control and ±100 the full control effect
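Compounds were pin-transferred onto hKGA, after which L-glutamine (1 mM solution) and a detection mix of glutamate oxidase, HRP and Amplex Red were added. Initial and 30 min RT fluorescence reads were collected.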
* hit, by the source's call; u = inconclusive; x = no result shown; [ ] = another dose, or the depositor's remark. The call rests on the fitted dose curve; in most records, active means well fitted curve in the direction sought with a large enough effect; inconclusive means small, poorly fitted or top-dose-only effect, or another doubt; inactive means no such curve, though single readings can be large; an effect the other way counts as inactive or inconclusive. Potency means the concentration at half of the fitted maximal effect.

SMILES | JMJD2A Tudor inh | G9a inh | HP1b binding inh | BAZ2B block | GLS inhibitor
CC1S/C(=N/N=C/c2cccc([N+](=O)[O-])c2)NC1=O (centres undefined) | -36% | 13µM* | 8% | u | 14%
COc1cc(CNc2ccc(N3CCCC3)cc2)ccc1OCc1ccccc1F | 11µM* | 10µM* | 20µM* | 25µM* | 2%
O=[N+]([O-])c1ccccc1/C=N\N1CCN(c2ccccc2)CC1 | 40µM* | 10µM* | u | 18µM* | 0%
Cc1nc2ccccc2c(=O)n1C1CCCCCC1 | -5%[11.4 µM] | -2%[59 µM] | 73% | 9% | 1%
Cc1ccc(OCC(=O)NNC(=S)NC(=O)C2CC2)c(C)c1 | x | 10µM* | x | -22% | x
CCOC(=O)/C=C(\C)Sc1cc(O)c2ccccc2c1O | 7.9µM* | 2.5µM* | 7.9µM* | 28µM* | -15%
O=C(Nc1ccc(Cl)cc1)Nc1ccc2c(c1)N1CCN=C1S2 | -12%[57.1 µM] | 32µM* | 21% | -5% | 14%
COc1ccc2ccccc2c1CNC(C)c1ccccc1 (centres undefined) | 79µM* | 20%[0.501 µM] | -5% | u | 4%
O=C(CSc1nccn1-c1ccccc1)N1CCc2ccccc21 | -19% | u | -12% | u | -2%
CC1=C(C(=O)Nc2ccccn2)C(c2ccccc2Cl)NC(=S)N1 (centres undefined) | -13% | -14% | 66% | -21% | -2%
CCC1(c2ccc(F)cc2)NC(=O)N(CC(=O)NC2CCCC(C)C2C)C1=O (centres undefined) | -4% | x | 25% | x | 12%
O=C(O)CCn1cc(/C=C2\NC(=S)N(c3ccccc3)C2=O)c(-c2ccc(Br)cc2)n1 | u | 20µM* | 1% | x | 2%
CN(O)/C=C/C(=O)c1ccc(Br)cc1 | 50µM* | 20µM* | -22% | -31% | -5%
CN(C)CCN(C(=O)CN1C(=O)c2ccccc2C1=O)c1nc2cc3c(cc2s1)OCO3 | -29% | u | 5% | 89µM* | 12%
COC(=O)c1c(NC(=O)/C=C/C(=O)O)sc(Cc2ccccc2)c1C | -23% | 5%[59 µM] | 10% | -27% | 20%
CCCCN(C(=O)c1cc(=O)[nH]c2ccccc12)c1c(N)n(CCC)c(=O)[nH]c1=O | 16% | -22% | 36% | -2% | -4%
COC(=O)[C@@]1(Cc2ccc(F)cc2)[C@H]2c3cc(C(=O)N4CCCC4)n(CCc4ccc(O)c(O)c4)c3C[C@H]2CN1C(=O)c1ccccc1 | x | 7.1µM* | x | 40µM* | x
COC(=O)CCCC1=CC2=C(c3ccccc3)C(=O)C(C)(OC(=O)C3CCCC3)C(=O)C2=CN1Cc1ccc(OC)cc1 (centres undefined) | 50µM* | u | u | u | -2%
CC(C)N1C/C(=C/c2ccsc2)C(=O)/C(=C/c2ccsc2)C1 | u | u | -13% | 45µM* | 0%
CCCNC(=O)CN1C(=O)COc2ccc(S(=O)(=O)N3CC(C)CC(C)C3)cc21 (centres undefined) | -3% | 32µM* | 24% | -1% | 2%
COC(=O)c1sccc1S(=O)(=O)Nc1ccc(S(N)(=O)=O)cc1 | -9% | x | -15% | -4% | -4%
Cc1nnc(NC2=NCCC2)s1 | 79µM* | 28µM* | -6% | -28% | 4%
CCC(=O)Nc1cccc(C2=NOC3(C2)C[C@@H](C(N)=O)N(C(=O)c2ccc(OC)cc2)C3)c1 (some centres undefined) | -14% | 16%[12.7 µM] | 10% | 1% | 4%
Cc1ccc(-c2nnn(CC(=O)N(c3ccccc3F)C(C(=O)NC3CCCC3)c3ccncc3)n2)o1 (centres undefined) | -15% | u | -14% | -1% | 3%
CCC(C)NCCCCOc1ccc(Cl)cc1C (centres undefined) | 14µM* | u | -20% | -13% | 3%
SMILES | JMJD2A Tudor inh | G9a inh | HP1b binding inh | BAZ2B block | GLS inhibitor
COc1ccc(-c2ccc(=O)n(CC(=O)NCc3ccco3)n2)cc1 | u | u | 0% | u | -17%
O=C(NCC1CCCO1)C1CCN(C2CCN(C(=O)CC3CCCC3)CC2)CC1 (centres undefined) | -1% | x | 13% | 6% | -3%
O=C(CN1CCOCCOCCN(CC(=O)Nc2ccccc2)CCOCC1)Nc1ccccc1 | -6% | 32µM* | 43% | -4% | 6%
CCOc1ccccc1NC(=O)CN1C(=O)COc2ccc(S(=O)(=O)NC3CCCC3)cc21 | -18% | -26%[59 µM] | 28% | -4% | 5%
COCCNC(=O)Nc1ccc(F)cc1 | -11% | -2% | 18% | -25% | -2%
COc1ccccc1CNC(=O)c1cnc(SC)nc1C | -5% | -1%[59 µM] | 23% | 1% | -1%
Cc1nc(Nc2ccccc2)sc1C | u | 13µM* | -5% | u | 10%
CCOC(=O)CC(c1ccc([N+](=O)[O-])cc1)n1c(C)ccc1C (centres undefined) | -34% | u | u | 45µM* | -10%
O=C(CCCC(=O)N1CCCc2ccccc21)N1CCCc2ccccc21 | -9% | 21% | 27% | 10% | 10%
O=C(NC1CCCCC1)c1cc2c(cc1Cl)N1CCCCCC1=NS2(=O)=O | -2% | 50µM* | 19% | 10% | 4%
O=C(O)/C=C/c1cccc(NS(=O)(=O)c2ccccc2)c1 | -4% | 14%[59 µM] | 16% | 7% | 6%
O=C(COc1cccc(C(F)(F)F)c1)N1CCN(c2ccc(O)cc2)CC1 | 56µM* | 7.9µM* | 79µM* | x | u
Cc1ccc(-n2c(CC#N)n[nH]c2=S)c(C)c1 | 20µM* | 22µM* | 39% | -18% | -1%
CCOc1ccc(NC(=O)CN(C)C(=O)Cn2cnc3c2c(=O)n(C)c(=O)n3C)cc1OCC | 1% | 50µM* | 22% | -4% | -6%
CC(/C=C/c1ccc(N(C)C)cc1)=N/N=C1/NC(=O)CC(C(=O)Nc2ccc(Cl)cc2)S1 (centres undefined) | u | 32µM* | -17% | u | 0%
COc1ccc(Cn2nnnc2CN2CCCCCC2)cc1 | 2% | x | -8% | -7% | -1%
COc1cc(-c2cc(N)n(S(=O)(=O)c3ccccc3)n2)cc(OC)c1OC | -32% | 4% | 9% | 5% | 2%
Nc1ccccc1SC(CC(=O)c1ccccc1)c1ccc([N+](=O)[O-])cc1 (centres undefined) | x | x | x | x | 1%
Cc1[nH]n(-c2ccccc2)c(=O)c1N=Nc1ccc(C(N)=O)cc1 | -12% | x | 9% | -9% | -4%
COc1ccc(NC(=O)C2CCCN2S(=O)(=O)c2ccc(Cl)cc2)cc1 (centres undefined) | 9% | -38% | 35% | 4% | 3%
COc1cc(CNCCN2CCOCC2)ccc1OCC(=O)NC(C)(C)C | 1% | u | 44% | -18% | -14%
c1ccc2cc(OCCOCCOc3ccc4ccccc4c3)ccc2c1 | 123% | 13% | 99% | 19% | 2%
Cn1c(N)c(C(=O)COC(=O)c2ccccn2)c(=O)n(C)c1=O | 79µM* | 20µM* | 2% | 79µM* | 0%
CCc1c(C)sc(NC(=O)Cn2nc(C(F)(F)F)c3c2CCCC3)c1C#N | 4% | 14µM* | -10% | 10% | x
Cc1cccc2sc(N(CCCN(C)C)C(=O)CN3C(=O)c4ccccc4C3=O)nc12 | -15% | u | 24% | x | -2%
Nc1nc2nc(SCC(=O)N3CCCc4ccccc43)[nH]c2c(=O)[nH]1 | x | 79µM* | x | -7% | x
